The source of these data is PubChem BioAssay (Tox21).

Assay [1] can be described thus: qHTS assay to identify small molecule agonists of the hypoxia (HIF-1) signaling pathway - cell viability counter screen (AID 1224844; calls by dose curve; also: nearly all actives have a fitted effect of over 50% in size; also: potency is read from the fitted curve at half-maximal effect). In outline:
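CellTiter-Glo luminescence read-out, 30 min RT, taken in the same wells as the beta-lactamase HRE reporter assay; HRE-bla ME-180 cells, 0.5% dialyzed FBS, 17 hr compound treatment at 37C, 5% CO2.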

A short description of assay [2]: qHTS assay to identify small molecule agonists of H2AX (AID 1224845; active = well fitted activation curve with a large enough effect in the signal ratio in the repeat runs, not every such curve was filed as active; the % refers to the signal ratio; also: potency is read from the fitted curve at half-maximal effect). In outline: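 Wild-type CHO-K1 cells, plated overnight, exposed 3hr at 37C to 15 concentrations (0.76% DMSO final). Lysed, then HTRF anti-pH2AX (S139) cryptate and anti-H2AX-d2 antibodies, 24 hr room temperature; 665/620 nm emission read.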
Assay [3] in a line: qHTS assay to identify small molecule agonists of H2AX - cell viability counter screen (AID 1224847; calls by dose curve; also: nearly all actives have a fitted effect of over 30% in size; also: potency is read from the fitted curve at half-maximal effect). In outline: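 Cells plated first: CHO-K1, 1000 per well in 10% FBS medium, incubated overnight at 37C. Then 15-point compound titration added (final DMSO 0.76%) for 3 hr. Finally CellTiter-Glo added and luminescence read.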
Assay [4] is described as follows: qHTS assay to identify small molecule antagonists of the estrogen related receptor (ERR) signaling pathway from Tox21 library (AID 1224848). Also: nearly all actives have a fitted effect of over 50% in size. Also: potency is read from the fitted curve at half-maximal effect. The gist of the method: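 Quantitative high-throughput format: ERR reporter cells (2,000/well) pre-incubated 6 h, treated 18 h at 37 C with compounds in DMSO alongside positive and negative controls, then read by ONE-Glo luminescence.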

Assay [5] is described as follows: qHTS assay to identify small molecule agonists of the estrogen related receptor (ERR) signaling pathway from Tox21 library (AID 1224849; calls by dose curve; also: nearly all actives have a fitted effect of over 15% in size). The following applies: ERR reporter cell line, ONE-Glo luciferase, 18 h; at 92.4 µM (top of the series) unless noted. In outline:
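Luminescence readout (ONE-Glo, 30 min RT) after 18 h compound exposure at 37 C of NTP-supplied ERR reporter cells; cells were plated 6 h before compound addition by pin tool.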

The nature of assay [6]: qHTS RealTime-Glo MT Cell Viability Assay in HEK293 cells - 32 hour (AID 1224868). Also: nearly all actives have a fitted effect of over 50% in size. Also: potency is read from the fitted curve at half-maximal effect. In outline:
(§1)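 Reads taken at 0, 8, 16, 24, 32 and 40 h from the same wells. HEK293 cells (600/well) carried RealTime-Glo reagents from seeding, with compound added after a 5 h settle at 37 C.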

Assay [7] can be described thus: A CellTox Green Cytotoxicity Assay to monitor cytotoxicity in HEK293 cells - 0 hour (AID 1224869). Also: nearly all actives have a fitted effect of over 50% in size. Also: potency is read from the fitted curve at half-maximal effect. The gist of the method:
(§2)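 Read-out: fluorescence of a cell-impermeant cyanine dye staining DNA of dead cells, proportional to cytotoxicity. HEK293, 600 cells/well with reagent, compound (23 nL DMSO) added after 5 h; reads at 0, 8, 16, 24, 32, 40 h.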

Assay [8] can be described thus: qHTS RealTime-Glo MT Cell Viability Assay in HepG2 cells - 40 hour (AID 1224870). Also: nearly all actives have a fitted effect of over 50% in size. Also: potency is read from the fitted curve at half-maximal effect. In outline:
(§3)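 HepG2 cells (600/well) mixed with RealTime-Glo MT reagent, settled 5 h at 37 C/5% CO2 before compound addition. Nonlytic NanoLuc luminescence from viable-cell prosubstrate reduction read repeatedly during 40 h treatment at 37 C.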

The nature of assay [9]: A CellTox Green Cytotoxicity Assay to monitor cytotoxicity in HEK293 cells - 40 hour (AID 1224871). Also: nearly all actives have a fitted effect of over 45% in size. Also: potency is read from the fitted curve at half-maximal effect. In outline:
as §2

Assay [10] can be described thus: qHTS RealTime-Glo MT Cell Viability Assay in HEK293 cells - 16 hour (AID 1224872). Also: nearly all actives have a fitted effect of over 50% in size. Also: potency is read from the fitted curve at half-maximal effect. In outline: as §1
A short description of assay [11]: qHTS RealTime-Glo MT Cell Viability Assay in HepG2 cells - 8 hour (AID 1224873). Also: nearly all actives have a fitted effect of over 55% in size. Also: potency is read from the fitted curve at half-maximal effect. In outline:
as §3

Assay [12] is described as follows: qHTS RealTime-Glo MT Cell Viability Assay in HEK293 cells - 40 hour (AID 1224874). Also: nearly all actives have a fitted effect of over 50% in size. Also: potency is read from the fitted curve at half-maximal effect. The conditions noted are these: RealTime-Glo luminescence; max response: stronger effect = lower value. In outline:
(§4)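 Luminescence readout at each listed time point; HEK293, 600 cells/well, RealTime-Glo MT reagent added with cells; compounds pinned (23 nL in DMSO) after 5 h at 37 C; continuous culture at 37 C.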

A short description of assay [13]: A CellTox Green Cytotoxicity Assay to monitor cytotoxicity in HEK293 cells - 24 hour (AID 1224875). Also: nearly all actives have a fitted effect of over 45% in size. Also: potency is read from the fitted curve at half-maximal effect. In outline: as §2
Assay [14] can be described thus: A CellTox Green Cytotoxicity Assay to monitor cytotoxicity in HepG2 cells - 16 hour (AID 1224876). Also: nearly all actives have a fitted effect of over 45% in size. Also: potency is read from the fitted curve at half-maximal effect. In outline: (§5)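 HepG2, 600 cells/well premixed w/ CellTox Green; 5 h settle, 37 C/5% CO2; pintool cpd add (DMSO); 37 C, 40 h; fluorescence read at 0, 8, 16, 24, 32, 40 h.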
Assay [15] is described as follows: qHTS RealTime-Glo MT Cell Viability Assay in HepG2 cells - 32 hour (AID 1224877). Also: nearly all actives have a fitted effect of over 55% in size. Also: potency is read from the fitted curve at half-maximal effect. The gist of the method: (§6)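 HepG2 suspension premixed with RealTime-Glo reagents is plated at 600 cells per well and left 5 h at 37 C/5% CO2. Compounds in DMSO then go in, and bioluminescence reflecting viable cell number is recorded over 40 h.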
Assay [16] can be described thus: A CellTox Green Cytotoxicity Assay to monitor cytotoxicity in HepG2 cells - 24 hour (AID 1224878). Also: nearly all actives have a fitted effect of over 45% in size. Also: potency is read from the fitted curve at half-maximal effect. In outline:
as §5

A short description of assay [17]: A CellTox Green Cytotoxicity Assay to monitor cytotoxicity in HepG2 cells - 40 hour (AID 1224879). Also: nearly all actives have a fitted effect of over 40% in size. Also: potency is read from the fitted curve at half-maximal effect. In outline:
as §5

Assay [18] can be described thus: qHTS RealTime-Glo MT Cell Viability Assay in HEK293 cells - 0 hour (AID 1224880). In outline: as §4
A short description of assay [19]: qHTS RealTime-Glo MT Cell Viability Assay in HepG2 cells - 24 hour (AID 1224867). Also: nearly all actives have a fitted effect of over 50% in size. Also: potency is read from the fitted curve at half-maximal effect. In outline:
as §6

The nature of assay [20]: qHTS assay to identify small molecule agonists of the hypoxia (HIF-1) signaling pathway (AID 1224846; active = well fitted activation curve with a large enough effect in the signal ratio in the repeat runs, not every such curve was filed as active; the % refers to the signal ratio). The gist of the method:
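Beta-lactamase FRET read-out (CCF4-AM substrate) from ME-180 cells carrying an HRE-driven bla reporter, after 17 hrs compound exposure at 37C/5% CO2. Cells were seeded at 2,000 per well in 0.5% dialyzed FBS medium and preincubated 5 hrs.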

Structures are written as SMILES. Values without a mark were called inactive. Results filed as inconclusive are left out. Calls of active or inactive are those of the source. Unless noted, calls follow the shape of the dose curve; as a rule, active = well fitted curve in the direction sought with a large enough effect in the repeat runs; inconclusive = weak or mixed curves; inactive = no such curve, though single readings can be large; an effect the other way counts as inactive or inconclusive.
% is scaled to controls: 0 for no effect and ±100 for the full control effect.

For the compound `CCC[CH2][Sn]([CH2]CCC)([CH2]CCC)[CH2]CCC`, the Potency in assay [1] is 11 µM (active); in assay [2], 8 µM (active); in assay [3], 14.2 µM (active); in assay [4] it was 13.7 µM (active); in assay [6] it was 8.71 µM (active); in assay [7] it was 49 µM (active). Besides, the Potency in assay [8] is 4.9 µM (active); in [9], 12.3 µM (active); in assay [10], 9.77 µM (active); in [11], 11 µM (active); in assay [12], 7.76 µM (active); in assay [13], 17.4 µM (active). Moreover, the Potency in assay [14] was 17.4 µM (active); in assay [15], 4.9 µM (active); in assay [16], 13.8 µM (active); in assay [17], 11 µM (active). Moreover, in assay [5], the activity change, positive = activation was -63.4%.

Consider `CCOP(=O)(OCC)Oc1nc(Cl)c(Cl)cc1Cl`, for which the Potency result in assay [1], in assay [2], in assay [3], in [6], in assay [7] and in assay [8] was “inactive” each time. Also, the Potency entry in [9], in [10], in [11], in assay [13], in assay [14] and in assay [15] was “inactive” in each case. Also, the Potency result in assay [16], in [17] and in assay [18] was “inactive” throughout. Besides, in assay [12], the max response is -5.34%.

As for `O=C(N[C@H]1N=C(c2ccccc2F)c2cccc3c2N(CC3)C1=O)c1cc2ccccc2[nH]1`, the Potency result in [1], in [2], in assay [3], in assay [19], in [6] and in assay [7] was “inactive” throughout. For the same compound, the Potency entry in [8], in assay [9], in assay [10], in assay [11], in assay [13] and in assay [15] was “inactive” each time. In addition, the Potency result in assay [16], in [17] and in [18] was “inactive” in each case. In [12], the max response is -4.67%.

With `CNC(=O)/C=C(\C)OP(=O)(OC)OC`, the Potency result in assay [1], in assay [20], in [3], in assay [4], in assay [19] and in [6] was “inactive” throughout. The Potency result in [7], in assay [8], in assay [9], in [10], in [11] and in [13] was “inactive” each time. The Potency result in assay [14], in assay [15], in assay [16], in assay [17] and in assay [18] was “inactive” in each case. Further, the activity change, positive = activation in assay [5] is -0.497%. Moreover, the max response in [12] is 6.16%.

As for `Cc1ccc([N+](=O)[O-])[c]2c1[O][Hg]2`, the Potency in assay [1] is 2.13 µM (active); in assay [2], 0.695 µM (active); in [19] it was 2.39 µM (active); in assay [6], 3.79 µM (active); in assay [8], 3.01 µM (active); in assay [9], 0.674 µM (active). Moreover, the Potency in [10] was 3.38 µM (active); in assay [11], 2.13 µM (active); in assay [12], 3.01 µM (active); in [13] it was 1.51 µM (active); in assay [14], 3.01 µM (active); in assay [15] it was 2.39 µM (active). For the same compound, the Potency in assay [16] was 2.68 µM (active); in [17], 1.9 µM (active). The Potency result in [7] and in assay [18] was “inactive” throughout.

`O=[N+]([O-])C(Br)Br`: the Potency in [1] was 43.7 µM (active); in [6] it was 55 µM (active); in assay [10], 55 µM (active); in assay [12], 55 µM (active). In addition, the Potency entry in [3], in [19], in assay [11], in assay [14], in assay [15] and in [16] was “inactive” throughout. Besides, the Potency entry in [18] was “inactive”. Moreover, in [5], the activity change, positive = activation is 5.44%.

In the case of `CC(O)C(=O)[O][Hg][c]1ccccc1` (stereo not given), the Potency in assay [1] is 1.38 µM (active); in assay [3] it was 6.35 µM (active); in assay [4], 3.86 µM (active); in assay [19], 2.45 µM (active); in assay [6], 0.977 µM (active); in [8] it was 2.75 µM (active). Besides, the Potency was 0.977 µM (active) in assay [9]; 1.1 µM (active) in assay [10]; 2.19 µM (active) in [11]; 0.977 µM (active) in [12]; 21.9 µM (active) in assay [13]; 2.75 µM (active) in [14]. The Potency was 2.75 µM (active) in assay [15], 2.45 µM (active) in [16] and 1.95 µM (active) in [17]. Also, the activity change, positive = activation in assay [5] was -80.9%. For the same compound, the Potency entry in assay [7] and in assay [18] was “inactive” in each case.

`CC1CN1` (stereo not given): the Potency result in assay [1], in assay [20], in assay [3], in [19], in [6] and in [7] was “inactive” throughout. Besides, the Potency result in assay [8], in assay [9], in [10], in assay [11], in assay [13] and in assay [14] was “inactive” throughout. In addition, the Potency result in [16], in assay [17] and in assay [18] was “inactive” in each case. For the same compound, the max response in assay [12] was 6.11%.
